“And” between values parts separate entries of the source, which are not always exact repeats. Equal entries are not always repeated. Structures can show the parent of a compound that is named as a salt.
Tests used:
Assay in all cases: cell viability relative to vehicle control; higher = less cytotoxic
Conditions in all cases: 10 µM
K562 = tested on: K562
Method in brief: (§1)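 CRISPR-edited SRSF2 P95 mutant and isogenic wild-type clones of four leukaemia lines were screened against Selleck bioactive, kinase and epigenetic probe libraries, with identity-inconsistent compounds removed. Compounds were acoustically dispensed into 384-well plates at a single 10 µM dose, with 2000 cells in 50 µL medium per well. After 48 h, supernatant was removed and CellTiter-Glo luminescence was read. Viability was expressed as percent of the on-plate DMSO vehicle control, analysed in Genedata Screener.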

MARIMO = tested on: MARIMO
Method in brief: as §1

MOLM14 = tested on: MOLM14
Method in brief: as §1

OCI-AML2 = tested on: OCI-AML2
Method in brief: as §1

Row | Structure (SMILES) | cell viability (K562; SRSF2 genotype: SRSF2 P95H/wt) | cell viability (K562; SRSF2 genotype: SRSF2 wt/wt) | cell viability (MARIMO; SRSF2 genotype: SRSF2 P95H/wt) | cell viability (MARIMO; SRSF2 genotype: SRSF2 wt/wt) | cell viability (MOLM14; SRSF2 genotype: SRSF2 P95H/wt) | cell viability (MOLM14; SRSF2 genotype: SRSF2 wt/wt) | cell viability (OCI-AML2; SRSF2 genotype: P95H/wt) | cell viability (OCI-AML2; SRSF2 genotype: wt/wt)
1 | CCC[C@@H]1C[C@@H](C(=O)N[C@@H]([C@H]2O[C@H](SC)[C@H](O)[C@@H](O)[C@H]2O)[C@@H](C)O)N(C)C1 [Lincomycin hydrochloride (Lincocin)] | 102% and 79.7% | 82.2% | 88.7% | 95.2% | 92.6% | 91.7% | 79.5% | 93.9%
2 | Cc1cc(Nc2cc(N3CCN(C)CC3)nc(/C=C/c3ccccc3)n2)n[nH]1 [ENMD-2076 L-(+)-Tartaric acid] | 22.5% and 29.7% | 22.9% | 34.8% | 30.7% | 2.93% | 6.51% | 7.71% | 14.7%
3 | COc1ccc(C(=O)O)c(O)c1 [4-Methoxysalicylic acid] | 104% and 95.4% | 107% | 98.6% | 99.3% | 98.1% | 106% | 101% | 106%
4 | COC(=O)[C@@H]1[C@H]2C[C@H]3c4[nH]c5ccccc5c4CCN3C[C@@H]2CC[C@@H]1O [Yohimbine hydrochloride (Antagonil)] | 103% and 98.2% | 96.5% | 95.8% | 103% | 95% | 102% | 94.9% | 96.1%
5 | CO/N=C(\C(=O)N[C@@H]1C(=O)N2C(C(=O)O)=CCS[C@H]12)c1csc(N)n1 [Ceftizoxime] | 99.2% and 101% | 110% | 96.1% | 98.9% | 104% | 103% | 111% | 98.5%
6 | OC[C@H]1O[C@H](OCC2O[C@@H](O)[C@H](O)[C@@H](O)[C@@H]2O)[C@H](O)[C@@H](O)[C@H]1O (stereo partly drawn) [Melibiose] | 108% and 104% | 106% | 105% | 110% | 101% | 108% | 98.5% | 103%
7 | COCC[n+]1c2c(n(Cc3cnccn3)c1C)C(=O)c1ccccc1C2=O [YM155 (Sepantronium Bromide)] | 0.4% and 0.35% | 0.47% | 0.69% | 1.06% | 0.33% | 0.32% | 0.31% | 0.36%
8 | CCNC1(C(N)=O)CCN(c2ncnc3c2nc(-c2ccccc2Cl)n3-c2ccc(Cl)cc2)CC1 | 79.4% and 80.8% | 79.1% | 83.1% | 101% | 78.2% | 84.3% | 88.2% | 93%
9 | CN(C)CCC(c1ccc(Br)cc1)c1ccccn1 (stereo not drawn) [Brompheniramine hydrogen maleate] | 95.3% and 97.4% | 91.3% | 86.2% | 90.7% | 101% | 98.8% | 112% | 109%
10 | C[C@@]12C[C@H](c3ccoc3)O[C@@]13C[C@H](OC3=O)[C@H]1[C@H]2C[C@@H]2C[C@H]1C(=O)O2 [Diosbulbin B] | 103% and 104% | 102% | 105% | 108% | 108% | 110% | 102% | 101%
11 | Cc1nc(N(C)C(=O)Cc2ccc(-c3ccccn3)cc2)sc1S(N)(=O)=O [Pritelivir (BAY 57-1293)] | 99.6% and 99.5% | 92.1% | 103% | 112% | 108% | 103% | 98.5% | 95.7%
12 | COC1=C(OC)C(=O)C(CCCCCCCCCCO)=C(C)C1=O [Idebenone] | 78.7% and 86.7% | 86.9% | 85.6% | 89.6% | 88% | 88.7% | 68.8% | 75.2%
13 | CN(C)C(=O)[C@H](O)[C@H](Cc1ccccc1)NC(=O)c1cc2cc(Cl)ccc2[nH]1 | 92.2% and 98.4% | 98% | 95.3% | 98.2% | 88.9% | 104% | 90% | 84.7%
14 | N=c1ccn2c(n1)O[C@H]1[C@H](O)[C@@H](CO)O[C@H]12 [Cyclocytidine HCl] | 92.8% and 103% | 101% | 27.8% | 29% | 11.3% | 2.48% | 9.61% | 9.31%
15 | COCCOc1nc(-c2ccc(Cl)c(Cl)c2)n(-c2ccc(NC(=O)CCl)cc2)n1 [MI-2 (MALT1 inhibitor)] | 16% and 8.54% | 6.61% | 0.5% | 0.7% | 0.48% | 0.53% | 0.42% | 0.46%
16 | Cc1ccc(C(=O)c2cc(O)c(O)c([N+](=O)[O-])c2)cc1 [Tolcapone] | 107% and 113% | 112% | 109% | 111% | 106% | 109% | 113% | 97.3%
17 | CC(=O)O[C@]1(C)CC[C@@]23C[C@H]1C(C)(C)[C@@H]2CC[C@H]3C [Cedryl acetate] | 102% and 105% | 104% | 103% | 117% | 101% | 106% | 112% | 110%
18 | CNCCc1ccccn1 [Betahistine 2HCl] | 97.2% and 99.7% | 95.5% | 88.7% | 102% | 90.6% | 99.8% | 89.3% | 101%
19 | CCC(=O)NS(=O)(=O)c1ccc(-c2c(-c3ccccc3)noc2C)cc1 [Parecoxib] | 100% and 96.7% | 97.5% | 101% | 108% | 101% | 101% | 88.3% | 99.7%
20 | COc1ccc(-c2ccc3ncc4c(c3c2)n(-c2ccc(N3CCNCC3)c(C(F)(F)F)c2)c(=O)n4C)cn1 | 0.26% and 0.21% | 0.16% | 0.25% | 0.28% | 0.18% | 0.18% | 0.11% | 0.16%
21 | CC(=O)O[C@]1(C(C)=O)CC[C@H]2[C@@H]3C[C@H](C)C4=CC(=O)CC[C@]4(C)[C@H]3CC[C@@]21C [Medroxyprogesterone acetate] | 82.5% and 92.8% | 94.7% | 104% | 73% | 112% | 102% | 98.5% | 87.5%

— the supplement of paper PMC10981050
